# Measurements reported in ChEMBL document CHEMBL3988442, “University of Dundee, Small-Polar-MMV Screening Library” (2021).
# For some assays here: Entries with a potency or affinity are not part of this list.
# Columns and labels:
# Design in all cases: scale not given: direction of the effect not stated beside the values
# [1] = target: Protein translocase subunit SecA (Escherichia coli (strain K12)) (UniProt P10408); assay: Assay to Identify E. coli SecA ATPase Inhibitors; type: functional; conditions: 30 µM
# Protein translocase subunit SecA (Escherichia coli (strain K12)), sequence (P10408 whole entry): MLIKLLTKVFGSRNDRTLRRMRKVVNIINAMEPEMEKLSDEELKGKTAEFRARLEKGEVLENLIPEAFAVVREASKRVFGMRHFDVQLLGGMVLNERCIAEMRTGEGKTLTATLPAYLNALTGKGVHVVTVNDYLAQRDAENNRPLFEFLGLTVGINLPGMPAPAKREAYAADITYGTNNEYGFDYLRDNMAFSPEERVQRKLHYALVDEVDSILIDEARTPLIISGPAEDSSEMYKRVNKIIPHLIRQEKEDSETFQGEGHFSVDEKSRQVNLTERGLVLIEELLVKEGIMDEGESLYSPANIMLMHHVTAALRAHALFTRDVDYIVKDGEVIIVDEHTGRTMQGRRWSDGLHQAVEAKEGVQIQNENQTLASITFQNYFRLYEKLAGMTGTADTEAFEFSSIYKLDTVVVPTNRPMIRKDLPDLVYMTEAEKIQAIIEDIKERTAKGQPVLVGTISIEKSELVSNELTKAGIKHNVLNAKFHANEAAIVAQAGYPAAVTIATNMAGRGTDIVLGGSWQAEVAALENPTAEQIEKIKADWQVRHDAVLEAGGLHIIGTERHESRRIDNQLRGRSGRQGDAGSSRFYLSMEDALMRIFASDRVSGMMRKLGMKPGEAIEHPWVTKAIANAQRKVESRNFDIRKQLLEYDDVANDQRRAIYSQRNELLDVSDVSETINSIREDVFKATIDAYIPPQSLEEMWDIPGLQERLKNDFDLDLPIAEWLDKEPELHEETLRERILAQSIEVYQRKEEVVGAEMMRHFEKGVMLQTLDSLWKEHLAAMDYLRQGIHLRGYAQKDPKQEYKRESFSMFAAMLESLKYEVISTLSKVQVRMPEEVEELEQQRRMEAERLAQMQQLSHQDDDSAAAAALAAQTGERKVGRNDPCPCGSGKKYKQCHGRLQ
# [2] = target: T1, Ubiquitin-activating enzyme e1, putative (Leishmania donovani (strain BPK282A1)) (UniProt E9BSI1); assay: Leishmania donovani Ubiquitin Activating Enzyme (LdE1); type: functional; conditions: 30 µM
# T1 sequence (whole entry): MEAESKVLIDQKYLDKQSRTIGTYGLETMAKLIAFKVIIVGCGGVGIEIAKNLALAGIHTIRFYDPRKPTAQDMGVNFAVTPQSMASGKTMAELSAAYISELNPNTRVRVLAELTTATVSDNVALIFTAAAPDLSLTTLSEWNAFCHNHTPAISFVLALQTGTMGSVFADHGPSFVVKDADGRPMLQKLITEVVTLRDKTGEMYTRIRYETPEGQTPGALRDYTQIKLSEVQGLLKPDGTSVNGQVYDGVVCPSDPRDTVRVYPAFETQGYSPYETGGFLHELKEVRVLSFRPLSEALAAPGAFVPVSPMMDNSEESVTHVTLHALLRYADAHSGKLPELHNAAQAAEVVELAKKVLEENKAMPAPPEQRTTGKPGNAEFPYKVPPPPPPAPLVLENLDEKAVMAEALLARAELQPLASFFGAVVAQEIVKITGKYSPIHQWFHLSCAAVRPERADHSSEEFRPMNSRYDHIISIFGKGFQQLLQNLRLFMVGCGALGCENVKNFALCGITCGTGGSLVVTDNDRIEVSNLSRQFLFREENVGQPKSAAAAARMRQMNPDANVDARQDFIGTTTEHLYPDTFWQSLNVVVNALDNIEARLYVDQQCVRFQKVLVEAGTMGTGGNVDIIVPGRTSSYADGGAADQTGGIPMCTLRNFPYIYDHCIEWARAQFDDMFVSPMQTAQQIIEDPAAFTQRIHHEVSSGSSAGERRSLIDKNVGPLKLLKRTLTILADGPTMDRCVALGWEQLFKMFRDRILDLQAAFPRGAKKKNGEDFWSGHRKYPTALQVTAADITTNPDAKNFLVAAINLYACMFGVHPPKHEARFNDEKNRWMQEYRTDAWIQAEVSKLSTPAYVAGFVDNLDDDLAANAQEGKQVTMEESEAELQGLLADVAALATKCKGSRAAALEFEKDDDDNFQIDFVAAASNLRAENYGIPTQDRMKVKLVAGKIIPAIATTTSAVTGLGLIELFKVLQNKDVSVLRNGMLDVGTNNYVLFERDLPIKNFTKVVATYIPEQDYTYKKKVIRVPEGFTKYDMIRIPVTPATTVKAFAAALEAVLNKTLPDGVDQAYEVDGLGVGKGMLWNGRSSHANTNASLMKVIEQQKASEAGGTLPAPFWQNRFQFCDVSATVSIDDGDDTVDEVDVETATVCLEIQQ
# [3] = target: AMP-activated protein kinase, AMPK (Homo sapiens) (UniProt P54646+O43741+P54619+Q9UGJ0+Q9Y478+Q13131+Q9UGI9); assay: AMP-dependent Kinase enzyme assay. An in vitro enzyme assay that detects ADP turnover that is directly proportional to AMPK activity. This uses naive AMPK that is activated during the assay with MK-8722; type: functional; conditions: 30 µM
# [4] = target: Sialic acid-binding Ig-like lectin 9 (Homo sapiens) (UniProt Q9Y336); assay: Hs-Siglec9 ALPHAscreen SOP 20170721; conditions: 10 µM
# Sialic acid-binding Ig-like lectin 9 (Homo sapiens), sequence (Q9Y336 whole entry): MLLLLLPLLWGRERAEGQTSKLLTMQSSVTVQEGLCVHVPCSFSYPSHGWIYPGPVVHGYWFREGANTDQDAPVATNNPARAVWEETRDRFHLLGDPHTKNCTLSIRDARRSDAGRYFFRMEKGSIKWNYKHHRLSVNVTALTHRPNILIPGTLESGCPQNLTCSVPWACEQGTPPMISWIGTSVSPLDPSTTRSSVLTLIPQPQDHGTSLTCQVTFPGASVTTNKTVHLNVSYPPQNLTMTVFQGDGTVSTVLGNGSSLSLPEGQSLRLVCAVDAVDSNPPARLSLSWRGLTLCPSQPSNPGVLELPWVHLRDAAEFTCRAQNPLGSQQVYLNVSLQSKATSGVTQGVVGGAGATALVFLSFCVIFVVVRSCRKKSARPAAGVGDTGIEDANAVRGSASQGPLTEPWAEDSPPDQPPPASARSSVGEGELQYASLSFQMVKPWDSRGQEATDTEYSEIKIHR
# Trypanosoma cruzi = assay: Trypanosoma cruzi phosphomannomutase and mannose-1-phosphate guanylyltransferase assay; type: functional; conditions: 10 µM
# [5] = target: T2, Arginase-2, mitochondrial (Homo sapiens) (UniProt P78540); assay: in vitro enzyme assay to detect the production of urea directly proportional to the activity of Arginase II; type: functional; conditions: 33.3 µM; note: in the data most compounds retested in dose-response had high values
# T2 sequence (whole entry): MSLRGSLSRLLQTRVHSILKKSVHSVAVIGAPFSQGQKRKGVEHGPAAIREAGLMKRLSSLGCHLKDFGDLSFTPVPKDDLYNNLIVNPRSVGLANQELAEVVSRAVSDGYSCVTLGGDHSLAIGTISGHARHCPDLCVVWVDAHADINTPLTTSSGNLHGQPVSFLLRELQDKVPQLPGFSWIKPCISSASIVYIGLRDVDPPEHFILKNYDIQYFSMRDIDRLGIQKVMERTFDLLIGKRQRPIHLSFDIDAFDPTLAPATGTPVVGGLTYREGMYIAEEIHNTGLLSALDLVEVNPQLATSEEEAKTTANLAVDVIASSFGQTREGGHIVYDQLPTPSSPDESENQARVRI
# [6] = target: T3, Proteasome subunit beta (Trypanosoma cruzi) (UniProt O96673); assay: Trypanosoma cruzi proteasome chymotrypsin-like activity (TcProtChymo) assay.; note: in the data most compounds retested in dose-response had high values; type: functional; conditions: 9.37 µM
# T3 sequence (whole entry): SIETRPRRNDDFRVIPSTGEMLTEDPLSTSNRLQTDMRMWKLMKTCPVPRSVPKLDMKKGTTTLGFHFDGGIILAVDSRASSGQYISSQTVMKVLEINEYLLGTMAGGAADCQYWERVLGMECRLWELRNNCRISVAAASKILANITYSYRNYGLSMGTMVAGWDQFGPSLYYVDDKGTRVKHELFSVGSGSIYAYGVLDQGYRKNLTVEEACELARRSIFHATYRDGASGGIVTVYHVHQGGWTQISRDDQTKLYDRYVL
# Homo sapiens = species: Homo sapiens; assay: To identify inhibition of the IFN signalling (Jak-Stat) pathway via expression of an eGFP reporter gene under the control of an IFN-stimulated response element (ISRE) containing MxA promoter.; type: functional; conditions: 30 µM
# [7] = target: T4, Tyrosyl-tRNA synthetase, putative (Trypanosoma cruzi (strain CL Brener)) (UniProt Q4DSP6); assay: Trypanosoma cruzi tyrosyl tRNA synthetase (TcYRS) _High Tyrosine SOP; type: functional; conditions: 30 µM; note: in the data most compounds retested in dose-response had high values
# T4 sequence (whole entry): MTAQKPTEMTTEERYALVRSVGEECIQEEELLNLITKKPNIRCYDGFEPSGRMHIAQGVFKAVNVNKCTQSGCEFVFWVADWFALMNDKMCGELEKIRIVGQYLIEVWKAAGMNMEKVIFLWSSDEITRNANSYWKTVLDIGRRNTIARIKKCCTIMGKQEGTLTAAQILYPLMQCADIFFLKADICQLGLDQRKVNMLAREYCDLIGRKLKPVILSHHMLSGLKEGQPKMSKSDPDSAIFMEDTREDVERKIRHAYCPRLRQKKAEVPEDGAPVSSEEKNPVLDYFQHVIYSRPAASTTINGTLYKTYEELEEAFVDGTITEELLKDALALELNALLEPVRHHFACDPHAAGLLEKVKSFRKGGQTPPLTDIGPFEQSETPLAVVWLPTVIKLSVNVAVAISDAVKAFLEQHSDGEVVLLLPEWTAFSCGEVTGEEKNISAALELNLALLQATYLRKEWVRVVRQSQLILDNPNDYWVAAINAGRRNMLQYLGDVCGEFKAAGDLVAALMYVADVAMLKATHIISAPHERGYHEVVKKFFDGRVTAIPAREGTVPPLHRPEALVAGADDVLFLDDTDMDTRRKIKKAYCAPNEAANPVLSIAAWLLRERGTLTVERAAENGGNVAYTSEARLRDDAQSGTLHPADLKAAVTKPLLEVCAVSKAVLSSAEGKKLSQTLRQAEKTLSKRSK
# [8] = target: T4, Tyrosyl-tRNA synthetase, putative (Trypanosoma cruzi (strain CL Brener)); assay: Trypanosoma cruzi tyrosyl tRNA synthetase (TcYRS) SOP; type: functional; conditions: 30 µM
# [9] = target: Chromo domain-containing protein 1 (Saccharomyces cerevisiae (strain ATCC 204508 / S288c) (Baker's yeast)) (UniProt P32657); assay: ScCHD-1 Enzyme Inhibition Assay; type: functional; conditions: 30 µM; note: in the data most compounds retested in dose-response had high values
# Chromo domain-containing protein 1 (Saccharomyces cerevisiae (strain ATCC 204508 / S288c) (Baker's yeast)), sequence (P32657 whole entry, the tested form may be a part): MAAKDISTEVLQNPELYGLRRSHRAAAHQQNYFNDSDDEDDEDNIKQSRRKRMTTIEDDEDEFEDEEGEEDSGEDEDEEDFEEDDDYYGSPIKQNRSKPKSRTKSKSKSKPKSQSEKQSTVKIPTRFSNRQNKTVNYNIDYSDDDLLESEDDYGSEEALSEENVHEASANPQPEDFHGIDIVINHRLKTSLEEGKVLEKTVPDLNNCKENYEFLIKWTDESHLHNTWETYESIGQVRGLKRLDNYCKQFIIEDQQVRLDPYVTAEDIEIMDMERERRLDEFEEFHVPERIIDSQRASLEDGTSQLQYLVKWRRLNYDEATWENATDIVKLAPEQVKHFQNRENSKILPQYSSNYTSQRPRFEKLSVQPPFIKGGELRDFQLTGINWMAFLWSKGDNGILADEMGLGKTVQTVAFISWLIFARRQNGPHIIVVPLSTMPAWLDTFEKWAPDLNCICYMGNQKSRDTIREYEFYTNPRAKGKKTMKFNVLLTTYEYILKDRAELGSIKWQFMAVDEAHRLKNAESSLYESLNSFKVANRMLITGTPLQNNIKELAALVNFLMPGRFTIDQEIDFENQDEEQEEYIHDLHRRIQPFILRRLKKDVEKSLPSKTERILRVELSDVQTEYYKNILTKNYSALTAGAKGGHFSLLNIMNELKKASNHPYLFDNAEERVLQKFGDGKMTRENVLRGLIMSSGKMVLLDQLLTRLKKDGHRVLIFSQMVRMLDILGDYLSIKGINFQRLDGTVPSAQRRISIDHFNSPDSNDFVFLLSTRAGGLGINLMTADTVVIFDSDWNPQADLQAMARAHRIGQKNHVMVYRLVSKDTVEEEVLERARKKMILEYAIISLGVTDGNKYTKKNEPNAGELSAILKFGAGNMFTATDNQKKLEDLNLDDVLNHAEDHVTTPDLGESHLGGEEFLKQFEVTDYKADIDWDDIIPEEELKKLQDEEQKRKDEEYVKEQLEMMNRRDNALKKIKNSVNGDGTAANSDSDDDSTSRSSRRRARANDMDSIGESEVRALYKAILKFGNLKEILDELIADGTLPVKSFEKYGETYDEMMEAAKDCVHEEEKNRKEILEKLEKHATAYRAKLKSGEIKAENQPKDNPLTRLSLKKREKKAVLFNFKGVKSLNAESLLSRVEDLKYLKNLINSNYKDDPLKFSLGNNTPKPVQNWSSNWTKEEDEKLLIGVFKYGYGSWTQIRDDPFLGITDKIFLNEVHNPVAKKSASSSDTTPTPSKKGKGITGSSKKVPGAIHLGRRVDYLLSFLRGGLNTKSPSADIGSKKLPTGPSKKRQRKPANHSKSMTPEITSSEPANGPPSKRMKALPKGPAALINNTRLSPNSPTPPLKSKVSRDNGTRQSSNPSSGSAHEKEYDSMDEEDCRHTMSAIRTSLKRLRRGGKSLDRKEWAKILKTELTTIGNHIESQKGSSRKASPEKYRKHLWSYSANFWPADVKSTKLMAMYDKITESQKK
SMILES,Percent Effect [1],Percent Effect [2],Percent Effect [3],Percent Effect [4],Percent Effect (Trypanosoma cruzi),Percent Effect [5],Percent Effect [6],Percent Effect (Homo sapiens),Percent Effect [7],Percent Effect [8],Percent Effect [9]
COCc1noc(C2(c3ccc(OC)cc3)CCOCC2)n1,-3.44%,5.41%,0.468%,6.74%,-0.386%,2.86%,14.1%,9.88%,3.7%,17.1%,-2.16%
CC(C)n1c(C2CCCN(CCS(C)(=O)=O)C2)nc2ccccc21 (stereo unspecified),-2.02%,8.11%,1.95%,-0.0156%,0.586%,13.8%,7.69%,-5.65%,5.94%,8.54%,-2.93%
C=C(C)C(=O)N1CCC(C(=O)c2cc(C)cnc2N)CC1,-7.55%,5.33%,0.0671%,1.76%,7.09%,-1.63%,5.55%,11.8%,7.45%,14.1%,-3.43%
CCOCC(O)CN1CCN(C(=O)c2cnc3n[nH]c(C)c3c2)CC1 (stereo unspecified),-4.29%,10.5%,1.79%,1.55%,5.7%,1.44%,8.54%,10.1%,7.39%,16.1%,-0.703%
COc1ccnc(N2CCN(C(=O)c3csc(C(C)C)n3)CC2)n1,-7.52%,10.8%,-3.77%,29.4%,9.68%,5.21%,7.3%,13%,4.3%,11.1%,-11.3%
COc1c(CNC(c2nccn2C)C(C)C)c(C)nn1C (stereo unspecified),1.37%,-5.26%,0.924%,13.8%,-2.07%,-2.68%,2.84%,-7.86%,6.37%,0%,4.67%
COC(=O)c1cccc(NS(=O)(=O)c2cnc(NC(C)=O)s2)c1,1.56%,6.67%,-2.6%,1.81%,-6.09%,-8.63%,17.4%,-6.95%,3.17%,0%,-6.88%
CCc1nc(CN2CCCN(C(=O)c3cnc[nH]3)CC2)cs1,-0.253%,-2.7%,2.03%,4.57%,2.14%,-1.66%,12.9%,2.83%,3.96%,1.22%,4.62%
Cc1ccc(NC(=O)NCCCc2n[nH]c(N)c2C#N)cc1,-1.33%,15.2%,3.73%,-1.97%,-3.12%,1.9%,13.5%,13.3%,5.42%,11.4%,-3.94%
Cc1ccc(C(=O)N2CCN(CCCSCC#N)CC2)o1,-3.54%,-5.48%,1.04%,10.8%,1.98%,-2.4%,6.42%,18.1%,4.17%,11.1%,0.208%
CC(C)(O)CN1CCN(C(=O)c2cc3ccccc3c(=O)[nH]2)CC1,0.132%,2.63%,5.98%,-1.12%,-3.6%,-2.37%,7.57%,-8.77%,7.45%,13%,-5.58%
COc1ccc(OCCCN2CCOC(Cn3cccn3)C2)cc1 (stereo unspecified),-8.28%,3.8%,9.54%,3.31%,-1.74%,1.94%,2.74%,28.6%,1.04%,2.53%,-3.35%
Cc1cccc(-n2cc(C(=O)N3CCn4c(C)nnc4C3)nn2)c1,-9.19%,-2.74%,2.62%,0.154%,-4.17%,-8.38%,3%,21.1%,3.12%,1.24%,0.00385%
CS(=O)(=O)NCc1nnc2n1CCN(CC1CC1)C2,-5.86%,8.11%,5.91%,-4.89%,-0.293%,-2.23%,18.6%,-21.1%,5.41%,12.8%,-2.16%
C[C@@H]1CN(C(=O)c2ccc(C#N)nc2)C[C@@]1(O)C1CC1,-4.79%,13.5%,-4.57%,30.4%,9.65%,-1.91%,5%,1.76%,2.65%,14.6%,-12.3%
O=C(c1ccn(-c2ccccc2Cl)n1)N1CCSCC1,-4.68%,8.11%,1.31%,12.9%,-6.55%,1.74%,3.69%,20.1%,0%,11.1%,-3.09%
